This note sets out measurements from PubChem BioAssay (Tox21).

Inconclusive results are not listed. Activity calls are given as the source filed them. The call rests on the fitted dose curve; in most records, active means well fitted inhibition curve with a large enough effect in the signal ratio in the repeat runs (not every such curve was filed as active); inconclusive means weak or mixed curves, or effect the other way; inactive means no such curve, though single readings can be large or run the other way; the % refers to the signal ratio. Positions of bridges follow the written chain, without caps; N, C: chain ends. Non-standard residues stand in square brackets, D forms with d. Residues, ends and D or L forms follow the SMILES beside them. hArg = N=C(N)NCCCC[C@H](N)C(=O)O; Mpa = O=C(O)CCS

Sequence of Vitamin D3 receptor (Homo sapiens) (P11473 whole entry, looked up): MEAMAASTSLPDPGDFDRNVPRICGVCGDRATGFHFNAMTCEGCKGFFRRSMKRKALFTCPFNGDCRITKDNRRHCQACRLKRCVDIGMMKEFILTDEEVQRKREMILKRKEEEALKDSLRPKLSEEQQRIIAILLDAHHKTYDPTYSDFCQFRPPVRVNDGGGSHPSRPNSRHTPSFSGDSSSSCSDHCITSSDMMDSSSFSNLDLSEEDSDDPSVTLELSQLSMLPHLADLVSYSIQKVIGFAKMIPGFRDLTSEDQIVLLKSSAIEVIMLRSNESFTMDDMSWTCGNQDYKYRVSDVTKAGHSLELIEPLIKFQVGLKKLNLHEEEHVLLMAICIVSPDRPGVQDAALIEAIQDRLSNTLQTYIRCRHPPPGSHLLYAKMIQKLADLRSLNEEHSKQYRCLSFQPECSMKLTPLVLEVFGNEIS

The target in this experiment is Vitamin D3 receptor (Homo sapiens) (UniProt P11473). Put plainly: qHTS assay to identify small molecule antagonists of the vitamin D receptor (VDR) signaling pathway (AID 743223). Conditions: VDR-UAS-bla HEK293T, beta-lactamase FRET ratio, 16 h; series mostly up to 61 µM. An excerpt:
U.S. Tox21 Program National Center for Advancing Translational Sciences [NCATS] NIH Chemical Genomics Center [NCGC] U.S. Environmental Protection Agency [EPA] National Institutes of Environmental Health Sciences [NIEHS] National Toxicology Program [NTP] U.S. Food and Drug Administration [FDA] Tox21 Assay Overview: The vitamin D receptor (VDR), a member of nuclear hormone receptor superfamily, plays a critical role in calcium homeostasis and bone metabolism. It is also involved in cell differentiation and growth, and thrombogenicity.
Tox21 Assay Protocol Summary: VDR-bla cells were dispensed at 2,000 cells/5 uL of assay medium per well into black wall/clear-bottom 1536-well plates using a Multidrop Combi (Thermo Fisher Scientific, Waltham, MA) dispenser. After the assay plates were incubated at a 37C and 5% CO2 for 4 h, 23 nL of compounds dissolved in DMSO, positive controls or DMSO only was transferred to the assay plate by a Pintool station (Kalypsys, San Diego, CA), followed by addition of 1 uL of 1alpha, 25-Dihydroxy Vitamin D3 (3 nM, final concentration in the wells) using a Bioraptr Flying Reagent Dispenser (FRD) workstation (Beckman Coulter, Indianapolis, IN). The plates were incubated at 37C and 5% CO2 for 16 h, and then 1 uL of LiveBLAzerTM B/G FRET substrate was added using a Bioraptr FRD. The plates were incubated at room temperature for 2 h and fluorescence intensity was measured by an Envision plate reader (PerkinElmer, Shelton, CT).
A general note: qHTS replaces the single test concentration by a dilution series.
As for `CC(=O)OC(C)=O`, the result was inactive. With `COc1c2occc2c(OC)c2c(=O)cc(C)oc12`, the result was inactive. `CC(C)CCOC(=O)c1ccccc1`: the result was inactive. On to `O=Cc1ccccc1Cl`, for which the outcome was inactive. Under `O=C(O)CCCCCC(=O)O` stands “inactive”. As to `C=CCCCCCCCCC(=O)OCCCC`, the result was inactive. Under `Cc1ccc2c(c1)C(=O)c1ccccc1C2=O` stands “inactive”; under `CN(C)CCN(C)CCO`, “inactive”; under `CCCC(=O)Nc1ccc(OCC(O)CNC(C)C)c(C(C)=O)c1` (stereo not given), “inactive”. `C=CCSSCCC`: the outcome was inactive.

`O/N=C/C=N/O`: the outcome was inactive. Consider `CC/C=C\CCOC(=O)c1ccccc1O`, for which the result was inactive. Under `Nc1nnnn1-c1ccccc1` stands “inactive”. Consider `COP(=O)(O)OP(=O)(O)OC`, for which the outcome was inactive. Take `Cn1nnc2c(C(N)=O)ncn2c1=O`: the result was inactive.

In the case of `CCCCCCCCCCCCCCCCCCOCCO`, the outcome was inactive.

Take `CCOc1cccc(N)c1`: the outcome was inactive. Under `CCN1CCCC1CN` (stereo not given) stands “inactive”; under `O=[N+]([O-])c1c(Cl)cc(Cl)cc1Cl`, “inactive”; under `CC(=O)CCc1ccc(OC(C)=O)cc1`, “inactive”. `CCCCC1CCC(O)CC1` (stereo not given): the outcome was inactive. For `CC(=O)CC(=O)OC(C)(C)C`, the outcome was inactive. Under `CC(N)CCCC(C)(C)O` (stereo not given) stands “inactive”; under `CCN(CC)CCN`, “inactive”. Under `CC(O)CC(C)O` (stereo not given) stands “inactive”; under `C/C(=C1\CCOC(=O)S1)N(C=O)Cc1cnc(C)nc1N`, “inactive”. As for `COC(=O)c1cccc(Cl)c1`, the outcome was inactive. Regarding `CC(C)COC(=O)c1ccccc1`, the outcome was inactive. Under `Nc1nc(-c2ccccc2)c(Br)c(=O)[nH]1` stands “inactive”; under `CC(C)[C@H]1CC[C@H](C)C[C@@H]1O`, “inactive”. On to `CC1c2ccccc2CN1NC(=O)c1ccc(Cl)c(S(N)(=O)=O)c1` (stereo not given), for which the result was inactive. Regarding `CCCCOC(=O)[C@H](C)O`, the outcome was inactive.

With `CC1(C)O[C@H]2CC(=O)OC[C@]23[C@H]2CC[C@@]4(C)[C@H](c5ccoc5)OC(=O)[C@H]5O[C@]54[C@]2(C)C(=O)C[C@@H]13`, the result was inactive. On to `CC1(C)[C@H]2CC[C@](C)(C2)[C@H]1O`, for which the result was inactive. Take `CC(C)=CCC/C(C)=C/COC=O`: the outcome was inactive.

For the compound `CCNC(=O)NCc1cccc(Cl)c1`, the outcome was inactive.

Regarding `OCC1CCC(CO)CC1` (stereo not given), the result was inactive. As to `NC(=O)[C@@H]1CSSCCC(=O)N[C@@H](CCCCN=C(N)N)C(=O)NCC(=O)N[C@@H](CC(=O)O)C(=O)N[C@@H](Cc2c[nH]c3ccccc23)C(=O)N2CCC[C@H]2C(=O)N1` ([Mpa][hArg]GDWPC-NH2; disulfide 1-7), the result was inactive. Under `NCC1(Cc2noc(=O)[nH]2)CCCCC1` stands “inactive”; under `CC(C)OC(=O)CCC(=O)OC(C)C`, “inactive”.
